The record followed here is PubChem BioAssay AID2284324 (EPA ToxCast).

What is called AC50 is the concentration giving half of the maximal activity seen.

Records with an inconclusive call do not appear. Active and inactive are the calls of the source. How the source made its calls: active means hit-call score of the fitted dose curve at least 0.9, where 1 is the maximum; inconclusive means response in the unintended direction; inactive means score below 0.9.

The test system of the assay is Japanese medaka Glucocorticoid Receptor (GR), gene 101170451. Nature of the assay: ATG_jmGR_EcoTox2: Attagene TRANS-FACTORIAL EcoTox-2 HepG2 Assay for Japanese medaka Glucocorticoid Receptor (GR). As for the experimental part: ATG_EcoTox2 is a cell-based, multiplexed assay created by modifying the existing Attagene TRANS-FACTORIAL system to include a panel of nuclear receptors from some or all the following species: human (Homo sapiens), african clawed frog (Xenopus laevis), rainbow trout (Oncorhynchus mykiss), japanese medaka (Oryzias latipes), and zebrafish (Danio rerio). The ECOTOX2-FACTORIAL format uses HepG2, a human liver cell line, with measurements taken at 24 hours after chemical dosing in a 24-well plate. ATG_jmGR_EcoTox2 is one of 29 assay components calculated in the ATG_EcoTox2 assay. It is designed to make measurements of mRNA induction, a form of inducible reporter, as detected with fluorescence intensity signals by Reverse transcription polymerase chain reaction (RT-PCR) and Capillary electrophoresis technology.The assay endpoint ATG_jmGR_EcoTox2 was analyzed in the positive analysis fitting direction relative to DMSO as the negative control and baseline of activity. Using a type of inducible reporter, measures of mRNA for gain-of-signal activity can be used to understand the reporter gene at the transcription factor-level as they relate to the gene for glucocorticoid receptor. Furthermore, this assay endpoint can be referred to as a primary readout, because this assay has produced multiple assay endpoints where this one serves a reporter gene function. To generalize the intended target to other relatable targets, this assay endpoint is annotated to the nuclear receptor intended target family, where the subfamily is steroidal.
Human liver HepG2 cells are transiently transfected with multiple reporter transcription units (MRTUs) in 6-well plates using FuGene 6 reagent (Roche; 3 ml FuGene/1 mg DNA). The MRTU constructs are regulated by a cis-regulating element (promoter). Each RTU expresses a GAL4-UAS that regulates the transcription of a nearby target reporter gene sequence. A major difference between the CIS and TRANS system is that in CIS activities of endogenous TFs are measured, whereas the TRANS assay evaluates changes in activities of exogenous, chimeric NR-Gal4 proteins. […] At the end of 24 hour incubation, total RNA was isolated using TriZol reagent (Invitrogen). The isolated RNA is then reverse-transcribed using oligo(dT) primer and Mo-MLV reverse transcriptase (Invitrogen) with DNAse I (Ambion) treatment for 30 min. The one-tenth of the produced cDNA was amplified by PCR using Taq DNA polymerase (Invitrogen) and two reporter sequence-specific primers. The PCR products were fluorescently labeled by primer extension with 6-arboxyfluorescein (6-FAM) 5'-labeled reporter sequence-specific primer (2 min at 95 C, 20 s at 68 C and 10 min at 72 C) and these products were digested with 5U of HpaI (New England Biolabs) for 2h at 37 C. The fragments were purified using Qiaquick PCR columns (Qiagen), analyzed on an ABI 3130xL genetic analyzer (Applied Biosystems) with peak positions identified by using a set of X-rhodamine (ROX)-labeled MapMarker1000 molecular weight standards (BioVentures). The raw capillary electrophoresis data was processed using Attagraph software (Attagene).
On to `CC(C)(Oc1ccc(Cl)cc1)C(=O)O`, for which the result was inactive.

For `C[C@@H]1C[C@H]2[C@@H]3CCC4=CC(=O)C=C[C@]4(C)[C@@]3(F)[C@@H](O)C[C@]2(C)[C@@]1(O)C(=O)COP(=O)(O)O`, the AC50 is 14.8 nM (active).

In the case of `C[C@]12C=CC(=O)C=C1CC[C@@H]1[C@@H]2C(=O)C[C@@]2(C)[C@H]1CC[C@]2(O)C(=O)CO`, the compound was called inactive.

As for `Cc1ccc(C)c(OCCCC(C)(C)C(=O)O)c1`, the call was inactive.

In the case of `CC(C)(Oc1ccc(C2CC2(Cl)Cl)cc1)C(=O)O` (stereo not drawn), the outcome was inactive.

As for `CC(C)(Oc1ccc(CCNC(=O)c2ccc(Cl)cc2)cc1)C(=O)O`, the compound was classed as inactive.

Turning to `CC(C)OC(=O)C(C)(C)Oc1ccc(C(=O)c2ccc(Cl)cc2)cc1`, the call was inactive.

Take `Cc1cccc(Nc2cc(Cl)nc(SCC(=O)O)n2)c1C`: the compound was classed as inactive.
